The whole screen tested about 5,500 compounds, of which about 2,000 (36%) were called active. Another 18% or so got no clear call; they are omitted. Rule as the data show it: active = normalized growth mostly below about 0.91 (no sharp cut-off); inconclusive = no clear call, values can overlap the other calls; inactive = mostly above about 0.92. The list shows a part of the results.
Assay: chemical genetic growth profiling, strain panel (AID 1159580);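 also: tested at 20 µM; growth read once vehicle control cultures reached saturation at 30 °C; 1 = growth at the plate median or of vehicle wells; lower values mean less growth of the strain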
Details: S. cerevisiae deletion strains, growth OD
[1] = locus YBL105C, strain PKC1, hits give low values
[2] = locus YBR135W, strain CKS1, hits give low values
[3] = locus YBR136W, strain MEC1, hits give low values
[4] = locus YDL017W, strain CDC7, hits give low values
[5] = locus YDL108W, strain KIN28, hits give low values
[6] = locus YDL214C, strain PRR2, hits give low values
[7] = locus YDR052C, strain DBF4, hits give low values
[8] = locus YDR226W, strain ADK1, hits give low values
[9] = locus YDR477W, strain SNF1, hits give low values
[10] = locus YER123W, strain YCK3, hits give low values
[11] = locus YER133W, strain GLC7, hits give low values
[12] = locus YFL029C, strain CAK1, hits give low values
[13] = locus YFR003C, strain YPI1, hits give low values
[14] = locus YFR019W, strain FAB1, hits give low values
[15] = locus YFR028C, strain CDC14, hits give low values
[16] = locus YGR040W, strain KSS1, hits give low values
[17] = locus YGR052W, strain FMP48, hits give low values
[18] = locus YGR092W, strain DBF2, hits give low values
[19] = locus YHR030C, strain SLT2, hits give low values
[20] = locus YHR079C, strain IRE1, hits give low values
[21] = locus YHR082C, strain KSP1, hits give low values
[22] = locus YHR205W, strain SCH9, hits give low values
[23] = locus YIL147C, strain SLN1, hits give low values
[24] = locus YJL095W, strain BCK1, hits give low values
[25] = locus YJL157C, strain FAR1, hits give low values
[26] = locus YJR016C, strain ILV3, hits give low values
[27] = locus YJR066W, strain TOR1 (second series), hits give low values
[28] = locus YJR066W, strain TOR1, hits give low values
[29] = locus YKL048C, strain ELM1, hits give low values
[30] = locus YKL067W, strain YNK1, hits give low values
[31] = locus YKL101W, strain HSL1, hits give low values
[32] = locus YLR113W, strain HOG1, hits give low values
[33] = locus YLR133W, strain CKI1, hits give low values
[34] = locus YLR403W, strain SFP1, hits give low values
[35] = locus YML070W, strain DAK1, hits give low values
[36] = locus YMR205C, strain PFK2 (second series), hits give low values
[37] = locus YNL006W, strain LST8, hits give low values
[38] = locus YNL020C, strain ARK1, hits give low values
[39] = locus YNL161W, strain CBK1, hits give low values
[40] = locus YNL183C, strain NPR1, hits give low values
[41] = locus YNL222W, strain SSU72, hits give low values
[42] = locus YNL307C, strain MCK1 (second series), hits give low values
[43] = locus YOL136C, strain PFK27, hits give low values
[44] = locus YOR061W, strain CKA2, hits give low values
[45] = locus YOR119C, strain RIO1, hits give low values
[46] = locus YOR231W, strain MKK1, hits give low values
[47] = locus YOR329C, strain SCD5, hits give low values
[48] = locus YPL031C, strain PHO85, hits give low values
[49] = locus YPL153C, strain RAD53, hits give low values
[50] = locus YPL204W, strain HRR25, hits give low values
[51] = locus YPL209C, strain IPL1, hits give low values
[52] = locus YPL256C, strain CLN2, hits give low values
[53] = locus YPR025C, strain CCL1, hits give low values
[54] = locus YPR111W, strain DBF20, hits give low values
[55] = strain NNK1, hits give low values

Measured: normalized growth

Cc1ccc(NC(=S)C(C#N)C(=O)N2CCOCC2)c(C)c1 (stereo unspecified)
inactive: locus YAR019C, strain CDC15, hits give low values 0.993 | [1] 0.997 | [2] 0.988 | [3] 0.972 | locus YBR160W, strain CDC28, hits give low values 0.991 | [4] 0.992 | locus YDL028C, strain MPS1, hits give low values 0.988 | locus YDL101C, strain DUN1, hits give low values 0.995 | [5] 0.991 | locus YDL132W, strain cdc53, hits give low values 0.991 | [6] 1.04 | [7] 0.998 | locus YDR054C, strain cdc34, hits give low values 0.99 | [8] 0.98 | [9] 1.05 | [10] 1.05 | [11] 1.05 | locus YFL009W, strain cdc4, hits give low values 0.985 | [12] 0.995 | [13] 0.995 | [14] 1.01 | [15] 0.993 | [16] 1.05 | [17] 1.11 | [18] 1.02 | [19] 1.03 | [20] 1.04 | [21] 1.21 | [22] 0.908 | [23] 0.983 | [24] 1.02 | locus YJL128C, strain PBS2, hits give low values 0.937 | [25] 1.02 | [26] 0.991 | [27] 1.05 | [28] 1.19 | [29] 1.01 | [30] 1.02 | [31] 1.01 | locus YKL193C, strain SDS22, hits give low values 0.983 | locus YKL203C, strain TOR2, hits give low values 1.09 | [32] 1.07 | [33] 1.03 | [34] 0.957 | [35] 1.05 | locus YMR001C, strain CDC5, hits give low values 0.994 | [36] 1.03 | locus YMR277W, strain FCP1, hits give low values 0.989 | [37] 0.991 | [38] 1.04 | [39] 0.991 | [40] 1.18 | locus YNL207W, strain RIO2, hits give low values 0.985 | [41] 0.991 | [42] 1.02 | locus YOL078W, strain AVO1, hits give low values 0.985 | [43] 1.05 | [44] 1.01 | [45] 1.11 | [46] 1.11 | [47] 0.993 | [48] 1.04 | [49] 1.03 | [50] 1.06 | [51] 0.99 | [52] 1.06 | [53] 0.997 | locus YPR106W, strain ISR1, hits give low values 1.01 | [54] 1 | [55] 0.999 | strain TSCII, hits give low values 0.994

Clc1ccc(-c2cnc(Nc3cc(Cl)cc(Cl)c3)s2)cc1
active: [1] 0.63 | [2] 0.869 | [6] 0.134 | [9] 0.119 | [10] 0.158 | [11] 0.12 | [12] 0.514 | [14] 0.175 | [16] 0.142 | [17] 0.132 | [18] 0.148 | [19] 0.117 | [20] 0.204 | [21] 0.126 | [22] 0.0742 | [24] 0.16 | [25] 0.149 | [26] 0.791 | [27] 0.116 | [28] 0.109 | [29] 0.215 | [30] 0.164 | [31] 0.174 | [32] 0.163 | [33] 0.117 | [34] 0.0226 | [35] 0.166 | [36] 0.16 | [37] 0.679 | [38] 0.133 | [39] 0.529 | [40] 0.136 | [41] 0.608 | [42] 0.225 | [43] 0.147 | [44] 0.135 | [45] 0.46 | [46] 0.229 | [47] 0.781 | [48] 0.148 | [49] 0.136 | [50] 0.13 | [51] 0.625 | [52] 0.196 | [54] 0.674
inactive: [3] 0.956 | [4] 0.972 | [5] 0.972 | [7] 0.965 | [8] 0.964 | [13] 0.97 | [15] 0.966 | [23] 0.961 | [53] 0.927 | [55] 0.967

Source: PubChem BioAssay AID1159580 (chemical genetic matrix, 2015)
